Assay outcomes (PubChem BioAssay)
Rango release inh – qHTS Assay for Inhibitors of RanGTP induced Rango (Ran-regulated importin-beta cargo) - Importin beta complex dissociation; Potency, µM (top dose mostly 46.1 µM), for the others: top-dose activity change, negative = inhibition; Snurportin-1 (Homo sapiens) + GTP-binding nuclear protein Ran (Homo sapiens) + Importin …; AID 540253, 2011; Biochemical FRET Rango-importin beta, RanGTP-induced dissociation; actives 0.071% (n = 340,000); further: potency means the concentration at half of the fitted maximal effect; % of control where 0% means no effect; nearly all actives have a fitted effect of over 45% in size
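Recombinant Rango FRET biosensor (EYFP–snurportin 1 IBB–cerulean CFP10) at 0.1 uM premixed with 0.25 uM importin beta in PBS, 1 mM DTT, 0.02% Tween-20, 0.1% BSA. Compound added 5 min; RanGTP-RCC1 (0.6 uM Ran, 2 mM GTP, 0.2 uM RCC1) then triggers release, read at 45 min.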
pAkt inh – HTS Assay for Inhibitors of Akt Phophorylation: Primary Screen; Neuro2A IGF-stimulated pAkt S473 HTRF, 20 min; active compounds read low; activity change, % for hits at 50 µM; actives 0.32% (n = 360,000); in the data active means activity change below about -80%; inconclusive means mostly about -51% to -80%; further: on the % scale 0 is the no-effect control and ±100 the full control effect
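Single-point screen (50 µM final compound) in Neuro2A cells stimulated 20 min with 6 nM IGF at 37 deg C. After lysis, Ser473-phosphorylated Akt read by HTRF (ex 330 nm, em 615/665 nm) as the 665/615 ratio.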
Rango complex inh – qHTS Assay for Inhibitors of Rango (Ran-regulated importin-beta cargo) - Importin beta complex formation; Importin subunit beta-1 (Homo sapiens), Q14974; Rango CFP/YFP FRET sensor + importin beta, 45 min; Potency, µM (top dose mostly 92.2 µM), for inactives: at the top dose inhibition of complex formation; actives 0.031% (n = 340,000);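 further: potency means the concentration at half of the fitted maximal effect; 0% = DMSO wells and 100% = buffer wells lacking importin beta; nearly all actives have a fitted effect of over 15% in size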
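Inhibition scored from the CFP 486 nm/YFP 530 nm FRET ratio 45 min after adding 0.125 microM importin beta to 50 nM Rango biosensor preincubated 5 min with compound (room temperature, PBS with DTT, Tween-20, BSA). No-importin wells as positive control.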
p53 reactivation – qHTS assay for re-activators of p53 using a Luc reporter; H1299 p53-A138V BP100-luciferase reporter, luminescence, 24 h; actives 0.063% (n = 320,000); AID 504706, 2011; Potency, µM (doses to about 92.2 µM), without a hit: top-dose activity change, positive = activation, most hits filed as activators; active means well fitted activation curve with a large enough effect; inconclusive means small, poorly fitted or top-dose-only effect; inactive means no such curve, though single readings can be large or run the other way; further: potency means the concentration at half of the fitted maximal effect; % of control where 0% means no effect; nearly all actives have a fitted effect of over 45% in size
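H1299 (p53-null), stable ts p53-A138V + BP100-Luc; 1000 cells/well, Opti-MEM/10% FBS; cpd 4 pt, 1:5; 24 h, 37 deg C, 5% CO2; detection reagent 10 min RT; luminescence.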
TSHR antagonist – Antagonists of the Thyroid Stimulating Hormone Receptor: HTS campaign. Thyrotropin receptor (Homo sapiens), P16473. actives 0.2% (n = 330,000). TSHR-expressing cells, TSH-stimulated cAMP HTRF, 2 h; active compounds read low. activity change, negative = inhibition, % at 11.5 µM;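 active means activity change below a set negative limit, meaning inhibition stronger than a set level, cut at about -70% in these data; inconclusive means activity change between two set negative limits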; further: on the % scale 0 is the no-effect control and ±100 the full control effect
Target sequence (P16473 whole entry, looked up): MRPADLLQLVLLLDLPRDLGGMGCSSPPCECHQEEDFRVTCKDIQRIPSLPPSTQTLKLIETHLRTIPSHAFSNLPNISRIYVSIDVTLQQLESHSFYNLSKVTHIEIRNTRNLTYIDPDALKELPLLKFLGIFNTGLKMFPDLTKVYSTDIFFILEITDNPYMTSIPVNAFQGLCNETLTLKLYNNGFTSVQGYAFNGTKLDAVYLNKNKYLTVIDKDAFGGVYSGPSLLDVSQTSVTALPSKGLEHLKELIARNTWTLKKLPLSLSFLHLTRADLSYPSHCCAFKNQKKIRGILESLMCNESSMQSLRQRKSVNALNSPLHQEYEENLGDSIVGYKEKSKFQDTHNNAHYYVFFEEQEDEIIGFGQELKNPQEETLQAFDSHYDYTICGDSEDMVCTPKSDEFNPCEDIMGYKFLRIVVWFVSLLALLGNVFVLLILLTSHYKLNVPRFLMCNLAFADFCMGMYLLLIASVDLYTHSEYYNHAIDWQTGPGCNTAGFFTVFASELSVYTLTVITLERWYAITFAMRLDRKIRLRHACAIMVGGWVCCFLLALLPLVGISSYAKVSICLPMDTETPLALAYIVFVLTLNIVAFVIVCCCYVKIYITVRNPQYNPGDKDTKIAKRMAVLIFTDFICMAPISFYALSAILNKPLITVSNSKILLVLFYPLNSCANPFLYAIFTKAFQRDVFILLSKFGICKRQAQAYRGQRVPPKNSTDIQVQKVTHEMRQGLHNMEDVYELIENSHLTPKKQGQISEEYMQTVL
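Competitive HTRF cAMP read-out (cryptate anti-cAMP antibody, cAMP-d2; 30 min, room temperature) in freshly harvested TSHR cells. Compounds added before TSH at EC80 (4nM final), followed by 2 hours' incubation at 37 deg C.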
Active calls of the source: *; i = inactive; ? = inconclusive; · = not tested or not shown; [ ] = dose if it differs, or a comment. An excerpt weighted towards active compounds, which were near 0.62% of everything screened. Unless noted, the call rests on the fitted dose curve.

SMILES | Rango release inh | pAkt inh | Rango complex inh | p53 reactivation | TSHR antagonist
CC(C)Oc1ccc(C(=O)NCc2cccnc2)cc1 | -6.9% | -118.9%* | 0.9% | 1.8% | -11.9
COCCN(CCOc1cc(C)cc(C)c1)Cc1ccc(Cl)cc1 | 0.0% | i | 2.0% | -3.1% | -0.7
CCCSc1nsc(NC(=O)C(c2ccccc2)c2ccccc2)n1 | 3.7% | i | -3.0% | -8.8% | -80.0*
O=C(CCCSc1ccccc1)Nc1nc(-c2ccccn2)cs1 | -11.0% | -106.3%* | 0.4% | 7.3% | -11.9
CN(C)c1ccc(NC(=O)C2C3C=CC(C3)C2C(=O)O)cc1 (configuration not stated) | 16.0% | i | 2.8% | 9.4% | -89.3*
CC(C)(C)c1cc(=O)n2c(C#N)c(C#N)nc2[nH]1 | 12.8% | -89.2%* | 2.7% | -9.7% | -0.2
Cc1noc(C)c1CSc1nnc(-c2c[nH]c3ccccc23)n1-c1ccc(Cl)cc1 | 13.6% | -114.8%* | -0.4% | 0.6% | -8.9
O=C(CCc1c[nH]c2ccccc12)NCC(=O)Nc1ccc(F)c(F)c1F | -9.3% | i | -2.2% | -0.2% | 1.0
COC(=O)c1cc2c(-c3ccccc3)cc3ccccn3c-2c1C(=O)OC | 1.1% | i | 2.6% | -2.3% | -1.3
O=[N+]([O-])c1c(Nc2cccc(O)c2)cc(Cl)c2nonc12 | 0.8% | i | -3.6% | · | -98.1*
Cc1cccc2c1NC(=O)C2(c1ccc(O)cc1)c1ccc(O)cc1 | -19.9% | · | -1.7% | -7.3% | -81.5*
CCOc1ccccc1NC(=O)C1C(c2ccccc2)C1(Cl)Cl (configuration not stated) | · | i | · | · | ·
O=C(Nc1ccc([N+](=O)[O-])cc1Cl)c1cccc([N+](=O)[O-])c1 | · | i | · | · | ·
O=C(Cc1cccs1)NCc1cccs1 | -7.5% | i | 5.5% | -0.8% | -3.5
CC1=C(C(=O)OCC2CCCO2)C(c2ccccc2Cl)NC(=O)N1 (configuration not stated) | 3.4% | -98.7%* | -2.4% | -3.6% | 1.6
CCOc1ccc(C2CC(=O)NC3=C2C(=O)CCC3)cc1Cl (configuration not stated) | -8.7% | -107.0%* | 6.6% | -13.1% | 8.3
NC(CCc1ccccc1)c1csc(NC(=O)Nc2cccc(C(F)(F)F)c2)n1 (configuration not stated) | · | i | · | · | ·
Cn1nnnc1SCC(=O)N1c2ccccc2Sc2ccccc21 | 36.6% | i | -0.3% | 1.8% | -24.4
CO/S(=N\S(=O)(=O)c1ccc(Cl)cc1)c1ccc([N+](=O)[O-])cc1 (configuration not stated) | · | · | · | · | 4.3
CC(C)(C)C(=O)/C=C(\N)c1ccncc1 | 0.2% | -101.1%* | 2.4% | -0.6% | -3.2
O=C(c1ccccc1)c1c[nH]c(C(=O)NCc2cccnc2)c1 | 0.3% | -100.2%* | -0.6% | 2.3% | -7.6
Cc1cc(C(=O)Nc2ccc3ccccc3c2)c(C)o1 | -15.5% | i | -0.9% | 25.1µM* | -20.3
CCCC1=Nc2cc(C(=O)N3CCC(C(=O)OCC)CC3)ccc2Sc2ccccc21 | 28.6% | i | -1.1% | -0.6% | 15.9
C[C@@H]1CN(S(=O)C(C)(C)C)[C@H](CCO)/C1=C\CCO (some centres not stated) | 1.0% | i | -6.3% | · | ·
OC1(C(F)(F)F)CC(c2ccc3ccccc3c2)=NO1 (configuration not stated) | 0.9% | i | -4.8% | 35.5µM* | 7.8
O=C(c1cc2n(n1)C(C(F)(F)F)CC(c1ccco1)N2)N1CCc2ccccc2C1 (configuration not stated) | -19.1% | i | -0.7% | -2.6% | ·
